Measured values: ChEMBL document CHEMBL1201862, “PubChem BioAssay data set” (2004)
The whole screen tested about 400,000 compounds, of which about 2,100 (0.53%) were called active. Not shown: some 14% with an inconclusive outcome. No rule for the calls is given here. The sample as a whole holds a higher share of actives than the screen did.

Molecular target: Ataxin-2 (Homo sapiens) (UniProt Q99700)
Experiment: qHTS for Inhibitors of ATXN expression.
Assay type: functional

Sequence of Ataxin-2 (Homo sapiens) (Q99700 whole entry): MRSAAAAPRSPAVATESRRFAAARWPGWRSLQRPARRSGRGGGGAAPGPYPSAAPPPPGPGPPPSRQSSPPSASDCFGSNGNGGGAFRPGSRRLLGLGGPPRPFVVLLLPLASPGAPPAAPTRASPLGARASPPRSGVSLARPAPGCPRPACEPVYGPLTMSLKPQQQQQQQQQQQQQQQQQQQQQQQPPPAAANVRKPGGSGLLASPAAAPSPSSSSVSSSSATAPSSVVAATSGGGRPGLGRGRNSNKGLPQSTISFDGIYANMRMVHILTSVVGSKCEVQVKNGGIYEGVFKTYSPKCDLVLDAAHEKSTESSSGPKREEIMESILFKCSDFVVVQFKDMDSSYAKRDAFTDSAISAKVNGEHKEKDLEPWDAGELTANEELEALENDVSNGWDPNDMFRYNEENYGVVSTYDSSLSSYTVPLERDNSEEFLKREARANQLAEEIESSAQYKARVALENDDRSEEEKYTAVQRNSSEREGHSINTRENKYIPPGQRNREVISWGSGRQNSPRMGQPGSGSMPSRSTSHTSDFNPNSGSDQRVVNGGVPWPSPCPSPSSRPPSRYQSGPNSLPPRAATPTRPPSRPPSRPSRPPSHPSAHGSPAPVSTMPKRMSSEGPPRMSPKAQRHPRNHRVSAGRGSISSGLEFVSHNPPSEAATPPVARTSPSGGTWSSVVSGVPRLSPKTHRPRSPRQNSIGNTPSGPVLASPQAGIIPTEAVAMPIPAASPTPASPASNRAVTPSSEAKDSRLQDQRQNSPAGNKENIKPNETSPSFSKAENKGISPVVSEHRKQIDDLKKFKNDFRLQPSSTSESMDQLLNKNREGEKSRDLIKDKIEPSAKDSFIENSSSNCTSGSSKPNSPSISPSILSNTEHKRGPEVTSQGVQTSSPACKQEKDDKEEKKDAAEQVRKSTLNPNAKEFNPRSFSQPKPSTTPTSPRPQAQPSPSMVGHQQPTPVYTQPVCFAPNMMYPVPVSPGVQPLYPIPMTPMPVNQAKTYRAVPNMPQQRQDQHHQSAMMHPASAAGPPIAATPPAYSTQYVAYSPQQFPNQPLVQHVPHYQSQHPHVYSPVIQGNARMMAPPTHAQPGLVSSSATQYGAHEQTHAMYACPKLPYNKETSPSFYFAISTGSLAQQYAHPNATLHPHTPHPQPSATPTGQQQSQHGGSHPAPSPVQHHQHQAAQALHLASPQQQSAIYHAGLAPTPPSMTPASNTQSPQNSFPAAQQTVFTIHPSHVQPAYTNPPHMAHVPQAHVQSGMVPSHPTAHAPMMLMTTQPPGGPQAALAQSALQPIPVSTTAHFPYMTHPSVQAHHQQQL

SMILES | Potency
CCCOc1ccc(C2c3c(-c4ccccc4O)n[nH]c3C(=O)N2CCCOCC)cc1OCC (stereo not given) | 22.4 µM (active)
Cc1ccc2nc(Cl)c(CNCc3ccccc3)cc2c1 | inactive
O=C(O)c1ccc(N/N=C/c2ccc(-c3ccc(Cl)cc3Cl)o2)cc1 | inactive
Cc1c(C(=O)Nc2nc3ccccc3[nH]2)oc2ccccc12 | 39.8 µM (active)
CCOC(=O)N1CCN(Cc2nc3ccc([N+](=O)[O-])cc3c(=O)n2-c2cccc(OC)c2)CC1 | inactive
CSc1cccc(NC(=S)N(CCCN2CCCC2)Cc2cccn2Cc2ccc(Cl)cc2)c1 | 31.6 µM (active)
C=CC[C@@H](Cc1ccc(F)cc1)C(=O)OC[C@H]1CCCN1C(=O)[C@@H](CC=C)CC(=O)N(CCO)Cc1ccccc1 | 39.8 µM (active)
CCC1=Nc2cc(C(=O)N3CCC(C)CC3)ccc2Sc2ccc(C)cc21 | 28.2 µM (active)
C(=N\Nc1nc(-c2cccnc2)nc2ccccc12)/c1ccccc1 | inactive
CC(=O)NCCc1nc2cc(NC(=O)c3cccs3)ccc2n1C | inactive
CCCCC[C@H]1CN(C2CCCCC2)C(=O)[C@@H]1CC(=O)NCc1ccccc1 | 39.8 µM (active)
Cc1ccc(C)c(NC(=O)CCNS(=O)(=O)c2ccc3nc(O)oc3c2)c1 | inactive
CCCCCc1c(-c2ccc(Cl)cc2)ncn1CCc1ccccc1OC | 39.8 µM (active)
CC(C)c1ccccc1NC(=O)CN1C(=O)c2cccc3cccc1c23 | inactive
O=C(CN1C(=O)NC2(CCc3ccccc32)C1=O)Nc1ccc(Br)cc1F (stereo not given) | inactive
CCOC(=O)C1CCCN(Cc2ccc(OCc3ccccc3)c(OC)c2)C1 (stereo not given) | inactive
O=C(Oc1ccc(C(=S)N2CCOCC2)cc1)c1cccc(Cl)c1 | inactive
COc1cccc(S(=O)(=O)N(C)C[C@@H]2OCc3cnnn3CCCC(=O)N([C@@H](C)CO)C[C@H]2C)c1 | inactive
Cc1ccc(-c2nc(C[S+]([O-])CC(=O)NC3CC3)c(C)o2)cc1 (stereo not given) | inactive
COc1ccccc1[C@@H]1C(c2ccccc2)=NN(c2ccccc2)[C@H]1C(=O)N1CCOC1=O | inactive
O=C(Nc1nnc(C(F)(F)F)s1)c1c(F)cccc1F | inactive
CC1(Cc2cc(Cl)ccc2C(F)(F)F)C(=O)Nc2ccc(-c3ccc(F)c(Cl)c3)cc21 (stereo not given) | 28.2 µM (active)
COc1ccc(Br)cc1CN(C)CC(=O)NCc1ccc(F)cc1 | inactive
CC1=CC(C)(C)Nc2ccc(OC(=O)C(C)N3C(=O)c4ccccc4C3=O)cc21 (stereo not given) | 39.8 µM (active)
COc1ccc(C[C@H]2CN3C(=NC[C@@H]3Cc3ccc(O)cc3)N2CCNC(=O)c2ccc(C)c(Br)c2)cc1 | 39.8 µM (active)

SMILES | Potency
NC(Cc1ccc(F)cc1)c1csc(Nc2nccc(C(F)(F)F)n2)n1 (stereo not given) | 39.8 µM (active)
O=C(N/N=C\c1c(O)ccc2ccccc12)c1cncc(Br)c1 | inactive
COc1ccc(CN(C(=O)COc2ccc(C)c(C)c2)C2CCS(=O)(=O)C2)cc1OC (stereo not given) | inactive
Cc1cccc2c3c([nH]c12)CCNC3 | inactive
CC(=O)Oc1ccc2c(c1)Oc1cc(OC(C)=O)ccc1C21OC(=O)c2ccccc21 | inactive
O=[N+]([O-])c1ccc(/C=[N+](\[O-])[C@@H]2CCCC[C@@H]2/[N+]([O-])=C/c2ccc([N+](=O)[O-])o2)o1 | 42.3 µM (active)
Cc1ccc(S(=O)(=O)Nc2nc3n(n2)C(c2ccc(Cl)cc2)C=C(c2ccccc2)N3)cc1 (stereo not given) | inactive
CCN(CC)S(=O)(=O)c1cc(OC)ccc1N=Nc1ccc(O)c2ncccc12 | 10 µM (active)
CCCCCCOc1ccc(/C=c2\s/c(=C(/C#N)C(=O)NCc3ccco3)n(-c3ccccc3)c2=O)cc1 | inactive
Cc1ccc(C(=O)C(C(=O)/C=C/c2ccccc2)=C2SCCCS2)cc1 | 25.1 µM (active)
Cc1cc(-c2ccnc(-n3ncc(C(=O)NC(C)(C)CO)c3C3CC3)n2)c(C)s1 | inactive
CCc1ccc(OCCSc2nc3ccccc3n2CCC(=O)O)cc1 | inactive
COc1ccc(-c2cc(C(=O)NN)[nH]n2)cc1OC | inactive
COc1ccc(C2NS(=O)(=O)N=C2N)cc1 (stereo not given) | inactive
Cc1[nH]c2ccccc2c1C1=CC(=O)C=CC1=O | 39.8 µM (active)
N#Cc1ccc(/C=C\c2[nH]ccc3c4ccccc4nc2-3)cc1 | inactive
Cc1ccc(C2C=C(c3ccc(Cl)cc3)Nc3nc(NC(=O)c4ccco4)nn32)cc1 (stereo not given) | inactive
COc1ccc(C(=O)CC(SCC(NC(C)=O)C(=O)O)c2ccc(Cl)cc2)cc1OC (stereo not given) | 31.6 µM (active)
CCOC(=O)C1CCN(C(=O)c2cc3c(=O)n4ccccc4nc3n2C)CC1 | inactive
CCSc1nnc2nc3c(c(O)n12)C1(CCCC1)Cc1ccccc1-3 | inactive
COc1ccccc1-c1cc(C(=O)Nc2cc(C)n(Cc3ccc(Cl)cc3)n2)no1 | 28.2 µM (active)
Cc1cc(=O)n2nc(N3CCCC3C(=O)Nc3ccc(C(C)C)cc3)sc2n1 (stereo not given) | inactive
CCC(C)Sc1cccc(-c2nc3cnccn3c2NC2CCCCC2)c1 (stereo not given) | inactive
CCOc1ccc2nc(N3CCC(C(=O)N4CCN(c5ncccn5)CC4)CC3)sc2c1 | inactive
COc1cccc(/C=N/NC(=O)c2ccc(=O)n(C)c2)c1O | inactive

SMILES | Potency
COc1cccc2oc3cc(C#CC4(O)CCCCC4)ccc3c(=O)c12 | 22.4 µM (active)
O=C(COC(=O)CCS(=O)(=O)c1ccccc1)Nc1ccccc1 | inactive
COc1ccc(OC)c(Nc2nc(NCc3ccco3)c3ccccc3n2)c1 | 39.8 µM (active)
Cc1cc(C(=O)N/N=C/c2cc(Br)ccc2OC(=O)c2ccccc2Cl)[nH]n1 | inactive
CC(C)(C)c1ccc(OCC(=O)NNC(=O)Nc2ccccc2)cc1 | inactive
O=c1cc(-c2ccccc2)c2cc(Cl)c(O)c(CN3CCOCC3)c2o1 | inactive
Cc1nn(Cc2ccccc2)c(Cl)c1/C=N/NC(=O)c1cccnc1 | inactive
COC(=O)c1cc2c(=O)n3ccccc3nc2n(Cc2cccnc2)c1=N | inactive
COc1cc(CO)c(Br)cc1OCC(N)=O | inactive
COc1cc(/C=C(/C#N)c2nc3ccccc3[nH]2)ccc1OCC(=O)Nc1ccccc1C(C)C | inactive
CC1CC(C)CN(CC(=O)N2CCOCC2)C1 (stereo not given) | inactive
Cc1ccccc1C1(CC(=O)N2CCCC2c2nccs2)CC(=O)N(C2CCCC2)C1=O (stereo not given) | inactive
CCN1C(N(C)CCc2c[nH]c3ccccc23)=N[C@@H](c2cccc(C(F)(F)F)c2)C(C(=O)OC)=C1C | 31.6 µM (active)
CN(C)c1ccc(-c2cc3ccccc3c(=O)o2)cc1 | inactive
CC(=O)NC1=NC(=O)/C(=C/c2cc(C)n(-c3cccc(C(=O)O)c3)c2C)S1 | inactive
S=C(Nc1ccc2nc(-c3ccccn3)c(-c3ccccn3)nc2c1)N1CCCCCC1 | inactive
COc1ccc(C(=O)CCN2CCc3cc(OC)c(OC)cc3C2)cc1 | 26.7 µM (active)
CCOC(=O)Cc1c(C)c2c(O)cc(O)cc2oc1=O | inactive
CCN(CCCNC(=O)c1cc(Nc2ccc(OC)cc2)nc2ccccc12)c1cccc(C)c1 | inactive
Nc1c(C(=O)Nc2ccccc2)sc2nc(N3CCOCC3)c3c(c12)CCCC3 | inactive
CCOC(=O)COc1ccccc1/C=C\[N+](=O)[O-] | 6.31 µM (active)
COCCn1c(-c2cccs2)nc2nc3ccccc3nc21 | inactive
CCOC(=O)c1cc2c(=O)n3cccc(C)c3nc2n(Cc2ccco2)/c1=N/C(=O)c1ccccc1 | inactive
CCN(CC)c1ccc(C(=O)c2cnc(/N=C/N(C)C)s2)cc1 | inactive
NC(COCc1ccccc1)c1csc(NC(=O)Nc2cccc(Cl)c2)n1 (stereo not given) | 25.1 µM (active)

SMILES | Potency
C/C(=N\Nc1nc(C)c(C)s1)c1ccc([N+](=O)[O-])cc1 | 37.7 µM (active)
O=C(O)/C=C/C(=O)NNc1ccc([N+](=O)[O-])cc1 | 13.4 µM (active)
Cc1ccc(N2C(=O)C3C(C(=O)c4ccccc4)=NN(c4ccccc4)C3C2=O)cc1 (stereo not given) | inactive
O=C(c1nnsc1[S+]([O-])c1ccc(Cl)cc1)N1CCOCC1 (stereo not given) | 20 µM (active)
CCOc1ccccc1Oc1c[nH]nc1-c1ccc(OCC(=O)NN)cc1O | inactive
NC(=S)N/N=C/c1c[nH]c2ccc(OCc3ccccc3)cc12 | 12.6 µM (active)
Cc1cc2c(C)cc(=O)oc2c2c1NCCC2 | inactive
COc1ccc(NC(=O)c2ccc(NC(=O)CN3CCN(c4ccc(O)cc4)CC3)cc2)cc1 | 31.6 µM (active)
COc1ccc(CCNc2ccc(C(CC(N)=O)NC(=O)c3ccc(Br)cc3)cc2[N+](=O)[O-])cc1 (stereo not given) | 31.6 µM (active)
CCCOC(=O)c1ccc(Oc2coc3c(CN(CC)CC)c(O)ccc3c2=O)cc1 | inactive
COCC(C)NC(=O)c1cnn2c(C(F)F)cc(-c3ccccc3)nc12 (stereo not given) | inactive
COc1cc2ccc(=O)oc2c(O[C@@H]2O[C@H](CO)[C@@H](O)[C@H](O)[C@H]2O)c1O | inactive
O=C(Nc1cccc(Cl)c1)Nc1sccc1-c1nc2ccccc2s1 | inactive
c1cnn2c(-c3ccc4c(c3)CCO4)cnc2c1 | inactive
Cn1nc(NC(=O)C(F)(F)F)c2ncc(-c3ccc(Cl)cc3)nc21 | inactive
CCOCCCNC(=O)C(NC(=O)c1ccc2c(c1)OCO2)c1ccc(Cl)cc1 (stereo not given) | inactive
Cc1ccc(C(=O)CC(=O)c2ccc(C)cc2O)cc1 | inactive
CSCC(=O)Nc1cc(C)on1 | inactive
CCCCNC(=O)c1cc2c(=O)n3cccc(C)c3nc2n(Cc2ccncc2)c1=N | inactive
CC1Cc2ccccc2N1C(=O)COC(=O)c1ccc(N(C)C)cc1 (stereo not given) | inactive
COCc1cc(=O)oc2cc(NS(=O)(=O)c3ccc(C)cc3)ccc12 | inactive
Cc1ccc2c(c1)c(=O)c1ccccc1n2CCCC(=O)Nc1ccc(C)c(F)c1 | inactive
OC(CN1C2=NCCCN2c2ccccc21)c1ccc2c(c1)OCO2 (stereo not given) | inactive
CC1(C)CC(NC(=O)c2ccc(Cl)c(S(=O)(=O)N(Cc3ccccc3)c3ccccc3)c2)CC(C)(C)N1 | 22.4 µM (active)
Cc1nc2c(ncn2-c2ccccc2)c(=O)n1NC(=O)CN1CCCC1 | inactive
